3CLpro inhibitor: SARS-CoV 3CLpro protease inhibition. P0C6X7. hit rate 0.14% among 290,000. recombinant SARS-CoV 3CLpro, quenched FRET peptide cleavage. inhibition, % at 6 µM; in the data active = inhibition above about 12%
ugtP null kill: kills S. aureus RN4220 lacking UgtP | growth inhibition, % (no concentration beside the values) | AID 1259309 | hit rate 0.54% among 330,000 | S. aureus RN4220 ugtP deletion, OD600 growth, 16 h; in the data active = growth inhibition above about 68%
PfHsp40 yeast: restores yeast growth despite PfHsp40 toxicity | hit rate 0.68% among 340,000 | S. cerevisiae expressing PfHsp40, growth rescue, ATP luminescence | growth rescue, % at 12.5 µM; in the data active = growth rescue above about 28%, passing the limit was not always enough; inconclusive = no clear call, values can overlap the other calls;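 note: yeast W303a lacking pdr1 and pdr3 grown in galactose medium; growth measured after three days at 30 °C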
BJeLR viability: BJeLR cell viability loss | BJeLR (HRASV12) viability, CellTiter-Glo ATP luminescence, 48 h | inhibition, % (no concentration beside the values) | hit rate 0.17% among 300,000; in the data active = inhibition above about 50%; inconclusive = no clear call, values can overlap the other calls
Sa RN4220 lethal: kills Staphylococcus aureus RN4220; S. aureus RN4220 growth, OD600, 16 h; hit rate 0.33% among 330,000; inhibition, % (concentration not given with the values); in the data active = inhibition above about 85%
Of the large screens only hits and unclear results are named; the others gave an inactive call. Sampled rows, rich in hits. Any-hit rate of the full collection: about 1.3%.

COC(=O)C1=C(c2cc3ccccc3s2)CC2CCC1N2C(=O)NC1CCCCC1 (stereo unspecified)	none (no result: 3CLpro inhibitor, PfHsp40 yeast, BJeLR viability)
N/C(=N\OC(=O)c1ccc2ccccc2c1)c1ccccn1	none (no result: ugtP null kill, Sa RN4220 lethal)
Cc1oc2cc(Br)c(O)c(Br)c2c1-c1ccccc1	ugtP null kill 87, PfHsp40 yeast 97
N=c1oc2ccccc2cc1-c1nc(-c2ccc(Cl)cc2)cs1	PfHsp40 yeast 86
CCCCCCCCCCS(=O)(=O)NN=Cc1ccccc1OC	ugtP null kill 97 (no result: 3CLpro inhibitor, PfHsp40 yeast, BJeLR viability)
COc1cccc(C=NNc2ccc(S(=O)(=O)O)cc2)c1O	none (no result: 3CLpro inhibitor, PfHsp40 yeast, BJeLR viability)
O=C(Nc1cccc(C(F)(F)F)c1)C(SCCO)c1ccccc1 (stereo unspecified)	none
Cc1cccc(NC(=S)NC(C)CCc2ccccc2)c1 (stereo unspecified)	PfHsp40 yeast 95.6
C=C1C(=O)OC2CC(C)C3C=CC(=O)[C@@]3(C)C(OC(C)=O)C12 (stereo partly specified)	none (no result: 3CLpro inhibitor, PfHsp40 yeast, BJeLR viability)
O=C(N/N=C/c1cc(Br)c(O)c(Br)c1O)c1ccc2c(c1)OCCO2	PfHsp40 yeast 152 (no result: ugtP null kill, Sa RN4220 lethal)
COc1ccc(C)cc1NC(=O)c1nnn(Cc2cccc(C(F)(F)F)c2)c1N	ugtP null kill 98
CCc1ccccc1OCC(=O)Nc1nc(-c2cccnc2)cs1	PfHsp40 yeast 237.5
Cc1ccc(C(=O)NCC(=O)NC2CCCC2)cc1	none
CC1(C)Cc2ccccc2-c2c1c(=O)n(-c1ccccc1)c1nnnn21	none (no result: ugtP null kill, PfHsp40 yeast, BJeLR viability, Sa RN4220 lethal)
C=CCN(C(=O)c1csnn1)C(C(=O)NCc1ccc(F)cc1)c1ccccc1 (stereo unspecified)	none
COC(=O)c1ccc(OC)c(-c2c(OC)cc(OC)cc2OC)c1	none
O=C(NNC(=S)NC(=O)c1ccccc1Cl)c1cccc([N+](=O)[O-])c1	PfHsp40 yeast inconclusive
Cc1c(Cl)sn(-c2ccc(Cl)cc2)c1=O	ugtP null kill 101, Sa RN4220 lethal 101 (no result: BJeLR viability)
COc1ccc(-c2c(C(F)(F)F)nn(C)c2NC(=O)c2cccnc2)cc1	none
ClC1(Cl)CC1Cn1c(C2CC2)nc2ccccc21 (stereo unspecified)	none
COc1cc(CN(C)Cc2cc(=O)n3ccsc3n2)ccc1OC(F)F	none
Cn1cccc1C(=O)NS(=O)(=O)c1ccccc1Cl	PfHsp40 yeast 86
CCCCCCCCCCOC(=O)C[N+](C)(C)C/C=C(/C)Cl	ugtP null kill 100
CCCC(=O)N(Cc1cc(=O)[nH]c2ccccc12)c1ccc(OC)cc1	none
CCc1ccc2nc(N(CCN(C)C)C(=O)c3ccc4ccccc4c3)sc2c1	none
COc1ccc(/C=N/NC(=O)c2nc(-c3ccccc3)n(-c3ccccc3)n2)c(O)c1	PfHsp40 yeast 71.5 (no result: ugtP null kill, Sa RN4220 lethal)
N#CC1=C(N)Oc2cc(N)ccc2C1c1cccc(Br)c1 (stereo unspecified)	BJeLR viability 56
COc1cccc(C(=O)Nc2sc(C(C)C)cc2C(N)=O)c1OC	PfHsp40 yeast 604.0
CCOc1ccc(CCNC(=O)c2ccc(CS(=O)Cc3ccc(Cl)cc3)o2)cc1 (stereo unspecified)	ugtP null kill 95
Oc1c(C(Nc2cccc(C(F)(F)F)c2)c2cccnc2)ccc2cccnc12 (stereo unspecified)	PfHsp40 yeast 381.8
O=C(Nc1ncccc1O)c1cccc(S(=O)(=O)N2CCc3ccccc32)c1	PfHsp40 yeast 66
Oc1c(Cl)cc(Cl)cc1CNn1cnnc1	none
N#Cc1ccc(C23CC4(C2)[C@H](CN(Cc2ccc(C(F)(F)F)cc2)[C@@H]4c2ccccc2)C3c2ccc(C(F)(F)F)cc2)cc1 (stereo partly specified)	none (no result: 3CLpro inhibitor, ugtP null kill, PfHsp40 yeast, Sa RN4220 lethal)
COc1ccc(/C=C/C(=O)c2ccc(O)cc2)cc1COc1ccc(F)cc1	ugtP null kill 87
O=C(CSc1nnc(-c2ccccc2O)n1Cc1ccccc1)NNC(=O)c1ccccc1O	PfHsp40 yeast 305
O=C(CN1CCN(C(=O)c2cccc(S(=O)(=O)N3CCCC3)c2)CC1)Nc1ccccc1Cl	none (no result: 3CLpro inhibitor, BJeLR viability)
CCc1nn(C(C)C(=O)N2CC(C)CC(C)C2)c(=O)c2cc3occc3n12 (stereo unspecified)	none
CCOc1cccc2sc(=NC(=O)c3ccc(S(=O)(=O)N4CCOCC4)cc3)n(C)c12	none
CCCOc1ccc(C(=O)NC(=S)Nc2nc3ccccc3s2)cc1	none
O=Cc1ccc2noc(-c3ccc(F)cc3)c2c1	none
CCOC(=O)CN1C(=O)N[C@@H](c2cccc(F)c2)C(C(C)=O)=C1C	none (no result: 3CLpro inhibitor, ugtP null kill, Sa RN4220 lethal)
Cc1cc(C)nc(NC(=O)CSc2nc3ccccc3s2)n1	none
CCCc1ccc(Oc2cn[nH]c2-c2ccc(O)c(C)c2O)cc1	ugtP null kill 100.1, PfHsp40 yeast 83.3, Sa RN4220 lethal 99.4
CCOc1cccc(/C=C/c2ccc3cccc(O)c3n2)c1O	none
COc1ccc(Oc2cc(C)c3cccc(C)c3n2)cc1	ugtP null kill 96
O=C(NC(=S)Nc1ccc(NC(=O)c2ccco2)cc1)c1ccccc1	none
CCCCn1c(SCC(=O)NCc2ccco2)nc2c1c(=O)n(C)c(=O)n2C	PfHsp40 yeast 45
COc1cccc(/C=N/NC(=O)c2nc(-c3ccccc3)cc(-c3ccccc3)n2)c1O	PfHsp40 yeast 253.5 (no result: ugtP null kill, Sa RN4220 lethal)
CCn1cc(C(=O)O)c(=O)c2cc(F)c(N3CCN(C(=S)NC(=O)c4ccccc4C)CC3)cc21	ugtP null kill 100, Sa RN4220 lethal 100
Cc1ccc(-c2nn(-c3ccccc3)cc2CO)cc1	none
CCc1ccc(OCC(=O)Nc2cccc3c2CCCC3)cc1	ugtP null kill 99
Oc1cccc2ccc(/C=C/c3ccccc3Cl)nc12	ugtP null kill 91
CC1(C(=O)NN=Cc2ccc([N+](=O)[O-])o2)CC1(Br)Br (stereo unspecified)	ugtP null kill 89.1 (no result: 3CLpro inhibitor, PfHsp40 yeast, BJeLR viability)
O=C(c1ccccc1)c1cnc2ccc(Cl)cc2c1N1CCOCC1	none
c1ccc(COc2ccc(OCCn3cncn3)cc2)cc1	none
CC1(C)S[C@@H]2[C@H](NC(=O)COc3ccccc3)C(=O)N2C1C(=O)OCC1CCCCC1 (stereo partly specified)	ugtP null kill 100, Sa RN4220 lethal 99 (no result: 3CLpro inhibitor)
Nc1nc(-c2ccccc2)c(N=Nc2cccc3ccccc23)s1	ugtP null kill 97, Sa RN4220 lethal 99
O=C1NC(=S)SC1=Cc1ccc(N(CCCl)CCCl)cc1	Sa RN4220 lethal 87 (no result: 3CLpro inhibitor, BJeLR viability)
CCn1nc(C)cc1-c1nnc(SCC(=O)Nc2ccccc2)n1CCCOC	none
COc1ccc(OCCCC(=O)Nc2nc(-c3ccccn3)cs2)cc1	none
O=[N+]([O-])c1ccc(Cl)cc1Sc1nc2ccccc2o1	PfHsp40 yeast 165
O=Cc1c(OCc2ccccc2)ccc2ccccc12	PfHsp40 yeast 100.5
CC(C)Oc1cc(-n2c(=S)[nH]c3ccccc3c2=O)c(Cl)cc1Cl	ugtP null kill 101, Sa RN4220 lethal 100
CCC(C(=O)NC1C(=O)N2C(C(=O)O)=C(CSc3nnc(C)s3)CSC12)c1ccccc1 (stereo unspecified)	ugtP null kill 100.2, Sa RN4220 lethal 100.1 (no result: 3CLpro inhibitor, BJeLR viability)
COc1ccc(C(=O)c2ccc(Cl)cc2)c2ccccc12	ugtP null kill 96
COc1ccc(-c2nnc3ccc(SCC(=O)Nc4cc(C)on4)nn23)cc1	none (no result: ugtP null kill, PfHsp40 yeast, BJeLR viability, Sa RN4220 lethal)
O=C(NC(=S)NCc1ccccc1)c1cccc(Cl)c1	PfHsp40 yeast 29
Cc1ccc(S(=O)(=O)N2C(c3ccc(Cl)c(Cl)c3)CC=C(C(=O)O)C2c2ccc(Cl)cc2)cc1 (stereo unspecified)	ugtP null kill 90 (no result: 3CLpro inhibitor, PfHsp40 yeast, BJeLR viability)

Source: PubChem
